Pol kappa inh = blocks human DNA polymerase kappa activity; Potency, µM (highest dose often 107 µM), without a hit: top-dose activity, negative = inhibition, hits mostly inhibitors; 0.53% of 400,000 active; Q9UBT6; purified Pol kappa, fluorescent DNA synthesis assay, 10 min; also: % is scaled to controls: 0 for no effect and ±100 for the full control effect
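10 nM Pol kappa was preincubated with compounds for 15 min at room temperature. Reaction started with 50 nM (final) substrate. Fluorescence read kinetically at 0 and 10 min.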
L3MBTL1 inh = inhibitors of human L3MBTL1; Q9Y468; AlphaScreen L3MBTL1–H3K9me1 peptide binding; Potency, µM (series often up to 57.1 µM), for the others: top-dose activity, negative = inhibition, usual class: inhibitors; 0.66% of 230,000 active; AID 485360; also: % is scaled to controls: 0 for no effect and ±100 for the full control effect; nearly all actives have a fitted effect of over 60% in size
Target sequence (Q9Y468 whole entry, looked up): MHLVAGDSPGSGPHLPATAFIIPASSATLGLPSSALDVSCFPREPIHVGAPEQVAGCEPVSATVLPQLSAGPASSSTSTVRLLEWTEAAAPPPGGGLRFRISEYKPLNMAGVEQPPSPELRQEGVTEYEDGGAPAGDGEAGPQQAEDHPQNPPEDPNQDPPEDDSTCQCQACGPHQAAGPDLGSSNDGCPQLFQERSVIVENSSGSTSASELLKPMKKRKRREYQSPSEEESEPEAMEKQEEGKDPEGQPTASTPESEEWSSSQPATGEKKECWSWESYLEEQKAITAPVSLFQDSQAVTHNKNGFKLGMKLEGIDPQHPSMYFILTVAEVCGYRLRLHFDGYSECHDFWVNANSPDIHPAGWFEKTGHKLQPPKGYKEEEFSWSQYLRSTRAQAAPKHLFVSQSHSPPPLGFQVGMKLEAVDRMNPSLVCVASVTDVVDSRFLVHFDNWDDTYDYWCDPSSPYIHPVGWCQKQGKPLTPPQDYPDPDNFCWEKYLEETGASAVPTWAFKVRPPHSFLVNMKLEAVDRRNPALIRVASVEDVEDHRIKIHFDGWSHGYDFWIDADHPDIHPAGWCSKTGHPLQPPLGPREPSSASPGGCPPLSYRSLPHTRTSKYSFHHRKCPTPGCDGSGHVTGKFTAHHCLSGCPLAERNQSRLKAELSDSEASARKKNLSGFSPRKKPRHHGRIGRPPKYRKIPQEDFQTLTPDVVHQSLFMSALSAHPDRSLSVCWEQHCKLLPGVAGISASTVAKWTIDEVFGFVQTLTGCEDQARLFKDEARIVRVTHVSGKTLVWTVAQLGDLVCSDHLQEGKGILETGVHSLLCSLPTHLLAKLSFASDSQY
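AlphaScreen proximity signal between nickel-chelate acceptor and streptavidin donor beads (final 10 ug/mL) reports binding of 50 nM L3MBTL1 to 75 nM biotin-H3 K9me1 peptide; complex incubated with compounds 30 min at room temperature; cefsulodin titration as control.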
POLH inh = DNA polymerase eta (human) inhibition. recombinant Pol eta, fluorescent DNA replication assay. Potency, µM (doses to about 114 µM), inactives show at the top dose activity change, negative = inhibition, actives largely listed as inhibitors. 1.2% of 390,000 active. AID 588591; also: % is scaled to controls: 0 for no effect and ±100 for the full control effect
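Fluorescent replication assay: 50 nM final substrate added after a 15 min room-temperature compound preincubation with 10 nM enzyme. Signal taken at 0 min and again at 10 min.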
Pol iota inh = blocks human DNA polymerase iota activity; Pol iota fluorescent replication assay, 10 min; Potency, µM (doses to about 115 µM), for inactives: top-dose activity, negative = inhibition, usual class: inhibitors; 1% of 390,000 active; AID 588590
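Fluorescent replication assay read twice, at 0 min and 10 min after adding 50 nM (final) substrate. Enzyme (10 nM) and compounds were first incubated 15 min at room temperature; enzyme-free buffer wells were negative controls.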
Pol beta inh = inhibitors of human DNA polymerase beta; AID 485314; Pol beta primer extension/strand displacement, fluorescence kinetic; Potency, µM (doses to about 114 µM), without a hit: at the top dose activity change, negative = inhibition, usual class: inhibitors; P06746; 1.3% of 340,000 active; also: % is scaled to controls: 0 for no effect and ±100 for the full control effect
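Enzyme-only controls used 10 nM Pol beta; buffer lacking enzyme served as negative control. Compound preincubated 15 min, then 50 nM substrate added; 0 and 10 min reads at room temperature.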
* marks the source's active call; other numbers are inactive results; [ ] = remark or other dose. This is a sample that favours compounds with a hit; in the whole collection about 2.4% have one here. Calls follow the shape of the dose curve; as a rule, active = well fitted curve in the direction sought with a large enough effect; inconclusive = small, poorly fitted or top-dose-only effect, or another doubt; inactive = no such curve, though single readings can be large; an effect the other way counts as inactive or inconclusive. Potency is read from the fitted curve at half-maximal effect.

Screening Cc1cccn2c(=O)c3cc(C(=O)NCCc4ccc(S(N)(=O)=O)cc4)n(C)c3nc12 returned Pol kappa inh -31%, POLH inh 79µM*, Pol iota inh -27% and Pol beta inh inconclusive.
O=C1C(Cl)=C(N2CCCCC2)C(=O)C(Cl)=C1c1cnc(N2CCCCC2)s1 was read as Pol kappa inh -36%, L3MBTL1 inh 18µM*, POLH inh inconclusive, Pol iota inh inconclusive and Pol beta inh 5.6µM*.
For O=C(CN1C(=O)NC2(CCCCC2)C1=O)Nc1ccccc1Cl the results were Pol kappa inh -1%, L3MBTL1 inh 1%, POLH inh -4%, Pol iota inh 89µM* and Pol beta inh 4%.
`O=C(CSc1nnc(-c2ccccc2)o1)c1cccc([N+](=O)[O-])c1` gave Pol kappa inh -14%, POLH inh -5%, Pol iota inh -1% and Pol beta inh -3%.
`COc1ccc(-n2c(=O)c(C)nc3cnc(N(C)C)nc32)cc1` gave Pol kappa inh 9%[60.1 µM].
Screening Cc1nc2ccccc2c(=O)n1/N=C/c1ccccc1O returned Pol kappa inh -1%, L3MBTL1 inh 3%, POLH inh -20%, Pol iota inh 43% and Pol beta inh -119%.
For O=C(CCC1CCCC1)NNC(=O)c1cc2ccccc2cc1O the results were Pol kappa inh -5%, POLH inh -14%, Pol iota inh inconclusive and Pol beta inh 50µM*.
`NS(=O)(=O)c1cccc(NC(=O)CSc2ncnc3ccccc23)c1` gave Pol kappa inh -8%, L3MBTL1 inh -6%, POLH inh 3%, Pol iota inh 17% and Pol beta inh 1%.
Screening CC(=O)c1sc2nsc(SCCN3CCCC3)c2c1N returned Pol kappa inh -27%, L3MBTL1 inh inconclusive, POLH inh 4%, Pol iota inh 18µM* and Pol beta inh 1%.
Cc1ccc(NC(=O)Cn2c(=O)c3cccn3c3ccccc32)c(C)c1 was read as Pol kappa inh -5%, POLH inh 0%, Pol iota inh 29% and Pol beta inh 13%.
For O=C(N/N=C/C=C/c1ccco1)c1cccc([N+](=O)[O-])c1 the results were Pol kappa inh -14%, L3MBTL1 inh 1%, POLH inh inconclusive, Pol iota inh inconclusive and Pol beta inh inconclusive.
Cc1cccc(C(=O)Nc2ccc3nc(SCC(=O)N4CCc5ccccc54)sc3c2)c1 was read as Pol kappa inh -6%, POLH inh -4%, Pol iota inh -11% and Pol beta inh -19%.
Nc1cc([N+](=O)[O-])ccc1O was read as Pol kappa inh -23%, L3MBTL1 inh 2%, POLH inh inconclusive, Pol iota inh inconclusive and Pol beta inh 21%.
`COc1ccccc1C(=O)NNC(=O)c1ccc(O)cc1` gave POLH inh 1%.
For O=c1c2ccccc2oc2cc(OCc3cccc(F)c3)cc(O)c12 the results were Pol kappa inh inconclusive, POLH inh -1%, Pol iota inh inconclusive and Pol beta inh 22µM*.
For CCN1/C(=C/c2cc[n+](C)cc2)C=Cc2cc(C)ccc21 the results were Pol kappa inh -20%, L3MBTL1 inh -9%, POLH inh inconclusive, Pol iota inh inconclusive and Pol beta inh 22µM*.
O=c1ccc2c(o1)/C(=C/C=C(Cl)Cl)CCC2 was read as Pol kappa inh -8%, L3MBTL1 inh -34%, POLH inh -10%, Pol iota inh inconclusive and Pol beta inh 28µM*.
Screening O=C1OC2(c3ccc(O)cc3Oc3cc(O)ccc32)c2ccccc21 returned Pol kappa inh 30µM*.
O=C(N/N=C/c1cc([N+](=O)[O-])ccc1Cl)c1ccc2nc[nH]c2c1 was read as Pol kappa inh -10%, L3MBTL1 inh -6%, POLH inh inconclusive, Pol iota inh 2% and Pol beta inh -20%.
For CCCC(C)NC(=O)c1c2c(nc3ccccc13)CCC2 (configuration not stated) the results were Pol kappa inh inconclusive, L3MBTL1 inh inconclusive, POLH inh inconclusive, Pol iota inh inconclusive and Pol beta inh 18µM*.
O=C(NCc1cccs1)c1ccc(Cn2c(SCc3ccccc3)nc3cccnc32)cc1 was read as Pol kappa inh -3%, POLH inh 0%, Pol iota inh inconclusive and Pol beta inh 32%.
Screening O=C(Nc1ccccc1Cl)c1c(F)c(F)c(F)c(F)c1F returned Pol kappa inh -14%, POLH inh -8% and Pol iota inh 17%.
O=Cc1ccc(N2CCOCC2)cc1 was read as Pol kappa inh -2% and Pol iota inh 33%.
Screening CCCn1c(NC(=S)Nc2ccccc2)nc2ccccc21 returned Pol kappa inh -15%, L3MBTL1 inh inconclusive, POLH inh -5%, Pol iota inh 9% and Pol beta inh -23%.
For C#CCOCCOCCOCCNc1nc(N2CCN(C(=O)CCCCCCCCCCNC(=O)[C@H](CCCCN)n3cc(CCO)nn3)CC2)nc(N2CCN(C(=O)CCCCCCCCCCNC(=O)[C@H](CCCCN)n3cc(C[C@@H](C)CC)nn3)CC2)n1 the results were Pol kappa inh -25%, L3MBTL1 inh -11%, POLH inh 79µM* and Pol iota inh inconclusive.
`O=C(C[n+]1ccccc1)c1ccc(I)cc1` gave Pol kappa inh 1% and Pol iota inh 28%.
Screening CCn1cc2nc(SCC(=O)Nc3ccc(C)cc3C)n(Cc3ccc(C)cc3)c(=O)c2n1 returned Pol kappa inh -32%, POLH inh 79µM*, Pol iota inh 21% and Pol beta inh 10µM*.
Screening CCC(C)N1C(=O)/C(=C/c2c(NCCCOC(C)C)nc3c(C)cccn3c2=O)SC1=S (configuration not stated) returned Pol kappa inh -7%, L3MBTL1 inh -7%, POLH inh 22µM*, Pol iota inh 13% and Pol beta inh 28µM*.
Screening c1ccc(-c2ccccc2OCCOCCN2CCOCC2)cc1 returned Pol kappa inh 0%, L3MBTL1 inh inconclusive, POLH inh -6%, Pol iota inh -8% and Pol beta inh 50µM*.
Screening CC(/C=N/NC(=O)c1cccc(F)c1)=C\c1ccccc1 returned Pol kappa inh -18%, POLH inh -8%, Pol iota inh 1% and Pol beta inh 18µM*.
Screening Fc1cccc(Cl)c1C1Nc2cccc3cccc(c23)N1 returned Pol kappa inh -20%, POLH inh -8%, Pol iota inh -54% and Pol beta inh 14%.

Screening results as filed in PubChem.
